# Among all 2,300 compounds or so, about 30 (1%) were called active. The list is a sample of the results. Unmarked numbers belong to inactive results.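 Rule for the calls: active = activation of at least 30% at 10 µM; inactive = the rest.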
# Assay: beacon detection-step fluorescence artefacts – biochemical, fluorescent molecular beacon, single concentration, artefact control for DNMT1 inhibitor project, confirmation (AID 602387);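 note: DNMT1 catalytic domain with a HinP1I cleavage step and a FAM/dabcyl DNA beacon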
# Settings: DNMT1 molecular beacon spectral interference counterscreen, fluorescence 485/520; at 10 µM; stronger effect = higher value
row,Structure (SMILES),activation (fluorescence interference)
1,COc1ccc(-n2c(SCC(=O)Nc3sc4c(c3C#N)CCCC4)nnc2-c2ccc(O)cc2)cc1,1.12%
2,COc1ccc(C(=O)/C=C/c2ccc(-c3ccccc3)cc2)cc1CSCC(=O)O,-0.97%
3,COc1ccc(Br)cc1/C=N/Nc1ccc(S(=O)(=O)Nc2ccccc2C(=O)O)cc1[N+](=O)[O-],-9.44%
4,O=C(Cn1nnc(-c2ccccc2)n1)N/N=C/c1ccc(-c2ccc(Cl)cc2)o1,3.12%
5,C=CC1=C(C(=O)O)N2C(=O)[C@@H](NC(=O)/C(=N\OCC(=O)O)c3csc(N)n3)[C@H]2SC1,7.32%
6,CCNC(=O)C1CCCN(C(=O)c2cc(F)ccc2C)CC1 (stereo not drawn),5%
7,Cc1ccc(-c2nnc(-c3ccc(NC(=O)c4cccs4)cc3)o2)cc1,-3.03%
8,CCN1CCN(Cc2nc3c(c(=O)n(C)c(=O)n3C)n2CC(=O)c2ccccc2)CC1,2.13%
9,CCOc1ccccc1/C=c1\sc2nc(-c3ccco3)nn2c1=O,3.15%
10,NNc1cccc(C=Cc2ccccc2)cc1=O,-0.89%
11,CC(=O)Nc1ccccc1Sc1ccc2c3c(cccc13)C(=O)N(c1ccc(C)cc1)C2=O,2.58%
12,CC(Oc1ccccc1)C(=O)Nc1oc(-c2ccco2)c(-c2ccco2)c1C#N (stereo not drawn),0.87%
13,COc1ccc2[nH]c(=O)c(-c3noc(-c4ccc(F)cc4)n3)cc2c1,-3.37%
14,COc1ccc(NC(=O)CN(C)C(=O)c2cc(C3CC3)nn2-c2ccccc2)cc1,0.09%
15,CN(C)/C=C(/C(=O)c1ccc(Cl)cc1)S(=O)(=O)c1ccccc1,1.79%
16,C=Cc1ccc(C(=O)N2CCCC(CCC(=O)N3CCN(c4ccccn4)CC3)C2)cc1 (stereo not drawn),-0.29%
17,Cc1cc(O)c(C(=O)/C=C/c2c(F)c(F)c(F)c(F)c2F)c(=O)o1,6.03%
18,O=c1[nH]c(/C=C/c2cccc(Br)c2)nc2ccccc12,-5.42%
19,C=CCn1c(=S)[nH]c2scc(-c3ccco3)c2c1=O,-3.16%
20,c1coc(-c2nc3nc4ccccc4n3nc2-c2ccco2)c1,0.5%

row,Structure (SMILES),activation (fluorescence interference)
1,C/C(=N\Nc1ccc(S(N)(=O)=O)cc1[N+](=O)[O-])c1cccs1,0.04%
2,CC1CN(C(=O)c2ccccc2NS(=O)(=O)c2cccc([N+](=O)[O-])c2)CC(C)O1 (stereo not drawn),1.08%
3,Cc1ccc(N=C2NC(=O)/C(=C/C=C/c3ccco3)S2)cc1C,-1.63%
4,Cc1ccc(/C=C/C(=O)Nc2ccc([N+](=O)[O-])c(NC(=O)/C=C/c3ccc(C)o3)c2)o1,-0.1%
5,O=C(Nc1nc(-c2ccco2)c(-c2ccco2)s1)c1ccco1,6.11%
6,CCc1ccc(NC(=O)CS(=O)CC(=O)NCCCc2ccccc2)cc1 (stereo not drawn),2.85%
7,Cc1onc(-c2ccccc2)c1C(=O)Nc1ccccc1C#N,3.12%
8,Cc1ccc(C(=O)NNC(=O)c2cc3cc4ccccc4nc3s2)cc1,4.21%
9,CN(Cc1nc2ccc(F)cc2[nH]1)Cc1nc(CC2CC2)no1,5.14%
10,CC(=O)Nc1ccc(SCC(=O)NC(=O)c2ccc(Cl)cc2)cc1,4.23%
11,COc1ccc(/C=C2\SC(=N)N(c3ccc(F)cc3)C2=O)cc1,2.19%
12,O=C(c1cccs1)N1CCC(c2nc3ccccc3s2)CC1,4.65%
13,O=C(CCNC(=O)c1ccccc1)NN=Cc1ccc(Br)o1,2.53%
14,CC(C)(C)NC(=O)CSC(=Nc1ccccc1F)NC#N,8.71%
15,Cc1ccc2[nH]c(=O)c(-c3nc4c(C)cccn4c3NCc3ccco3)cc2c1,-3.31%
16,COc1ccc2c(c1)c(=O)c(C(=O)c1ccc(Cl)cc1)cn2CC(=O)Nc1ccc(F)cc1,-1.8%
17,COc1ccc(CC(=O)Nc2ccc(-c3nnc(-c4ccccc4)o3)cc2)cc1,-2.31%
18,Cc1ccc(Cc2cncc(O)c2)cc1S(=O)(=O)O,5.41%
19,COc1ccc(NC(=O)CCn2ccnc2)c(OC)c1,5.11%
20,c1ccc2cc3[nH]c(CN4CCCCC4)nc3cc2c1,5.49%

row,Structure (SMILES),activation (fluorescence interference)
1,CCCCNC(=O)CCn1c(=O)c2ccccc2n(Cc2cc(C)ccc2C)c1=O,1.75%
2,COc1cc(-c2nnc(NC(=O)CS(=O)(=O)c3ccc(Cl)cc3)o2)cc(OC)c1OC,5.03%
3,COc1ccc(Cc2nnc(NC(=O)Cc3cccs3)s2)cc1,-0.3%
4,CCOc1cc(CN2CCCC(CO)(Cc3ccc(F)cc3F)C2)ccc1OC (stereo not drawn),4.08%
5,N#Cc1ccccc1CN1C(=O)S/C(=C/c2cccn2-c2cccc(C(=O)O)c2)C1=O,1.4%
6,c1ccc2cc3c(NCCN4CCOCC4)ccnc3cc2c1,-0.48%
7,O=C(Nc1cccc(F)c1)c1cc(-c2ccco2)nc2ccccc12,3.89%
8,CCOc1ccc(CN2CCC(n3nccc3NC(=O)C3CC3)CC2)cc1CO,3.5%
9,NC1=CC(=O)C(=O)c2cccnc21,34.8% (active)
10,CCOC(=O)c1cccc(NC(=O)C2CCCN(S(=O)(=O)c3cnc[nH]3)C2)c1 (stereo not drawn),2.94%
11,CSc1ccc(CNC(=O)c2ccc(NC(=O)C3=CSCCO3)cc2)cc1,4.08%
12,COc1ccc(OCC(=O)NNC(=O)c2ccc(-c3ccccc3)cc2)cc1,1.59%
13,O=C(COC(=O)CCC(=O)c1cccs1)NCc1ccco1,2.99%
14,CCCCCCc1cc2cc(-c3nnc(-c4ccccc4)o3)c(=O)oc2cc1O,-8.15%
15,CCOc1cc(NC(=O)c2ccco2)c(OCC)cc1NC(=O)COc1ccccc1,-8.28%
16,Cc1ccc(-c2cc(C(=O)NCc3cn(C)nc3C)c3cc(Br)ccc3n2)cc1,2.74%
17,O=C(COC(=O)c1ccc(F)cc1F)Nc1ncccn1,3.67%
18,C=CCn1c(=NC(=O)c2ccc(S(=O)(=O)N3CCCC3)cc2)sc2cc(NC(C)=O)ccc21,-2.75%

# From PubChem BioAssay AID602387 (Sanford-Burnham Center for Chemical Genomics, 2012)
